Measured values taken from the supplement of paper PMC10849652.
Targets with a hit are over-represented here; the source holds about 7,900 in all. About 0.6% of all pairs of compound and target were hits. Values without a mark were called inactive.

Assays:
Assay in all cases: log2 fold change, soluble protein after heating vs DMSO (PISA); higher = thermal stabilisation; K562 cells, 10 uM, 30 min; active = over 0.2 and 3.5 SD of the protein, either way, in both replicates (recomputed)
[1] = compound: CC1=C(C=C(C=C1)NC(=O)C2=CC(=CC=C2)C(C)(C)C#N)NC3=CC4=C(C=C3)N=CN(C4=O)C
Outline: (§1)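 K562 cells (2×10^6 cells/mL) were treated with 10 μM compound for 30 min, and aliquots were heated for 3 min over 48°C-58°C. Pooled aliquots were extracted in PBS with 0.5% NP-40 at 4°C, and the supernatant after 21,000xg for 90 min was measured by TMTpro 16plex LC-MS/MS with channel sums equalised. Reported thermal stability, relative to control samples and from duplicates, is a log2 fold change.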

[2] = compound: CC1=C(C=C(C=C1)NC(=O)C2=CC(=CC=C2)N(C)C)NC(=O)C3=CC=C(C=C3)O
Outline: as §1

[3] = compound: CC1=NC(=CC=C1)C2=C(N=C(N2)C(C)(C)C)C3=CC4=NC=CN=C4C=C3
Outline: as §1

vemurafenib = compound: CCCS(=O)(=O)Nc1ccc(F)c(C(=O)c2c[nH]c3ncc(-c4ccc(Cl)cc4)cc23)c1F [vemurafenib]
Outline: as §1

[4] = compound: CCCc1cc(C)[nH]c(=O)c1CNC(=O)c1cc(-c2ccnc(N3CCN(C)CC3)c2)cc2c1cnn2C(C)C
Outline: as §1

givinostat = compound: CCN(CC)Cc1ccc2cc(COC(=O)Nc3ccc(C(=O)NO)cc3)ccc2c1 [givinostat]
Outline: as §1

barasertib = compound: CCN(CCCOc1ccc2c(Nc3cc(CC(=O)Nc4cccc(F)c4)[nH]n3)ncnc2c1)CCOP(=O)(O)O [barasertib]
Outline: as §1

Nexturastat A = compound: CCCCN(Cc1ccc(C(=O)NO)cc1)C(=O)Nc1ccccc1 [Nexturastat A]
Outline: as §1

[5] = compound: CC1=CC=C(C=C1)SC2=C3C=C(SC3=CN=C2)C(=O)N
Outline: as §1

[6] = compound: CCCS(=O)(=O)Nc1ccc(F)c(C(=O)c2c[nH]c3ncc(Cl)cc23)c1F
Outline: as §1

Sequence of UniProt Q5VZI3 (Q5VZI3 whole entry, looked up): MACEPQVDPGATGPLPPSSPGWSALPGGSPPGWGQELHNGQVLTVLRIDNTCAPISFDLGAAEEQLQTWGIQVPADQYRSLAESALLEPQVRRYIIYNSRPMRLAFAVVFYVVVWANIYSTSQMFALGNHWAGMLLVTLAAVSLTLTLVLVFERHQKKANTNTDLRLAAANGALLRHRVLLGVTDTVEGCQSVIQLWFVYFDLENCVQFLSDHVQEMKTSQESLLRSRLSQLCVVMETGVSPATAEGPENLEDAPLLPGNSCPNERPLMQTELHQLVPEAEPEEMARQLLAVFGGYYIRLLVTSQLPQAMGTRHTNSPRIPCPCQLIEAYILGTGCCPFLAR
Sequence of UniProt Q502W6 (Q502W6 whole entry, looked up): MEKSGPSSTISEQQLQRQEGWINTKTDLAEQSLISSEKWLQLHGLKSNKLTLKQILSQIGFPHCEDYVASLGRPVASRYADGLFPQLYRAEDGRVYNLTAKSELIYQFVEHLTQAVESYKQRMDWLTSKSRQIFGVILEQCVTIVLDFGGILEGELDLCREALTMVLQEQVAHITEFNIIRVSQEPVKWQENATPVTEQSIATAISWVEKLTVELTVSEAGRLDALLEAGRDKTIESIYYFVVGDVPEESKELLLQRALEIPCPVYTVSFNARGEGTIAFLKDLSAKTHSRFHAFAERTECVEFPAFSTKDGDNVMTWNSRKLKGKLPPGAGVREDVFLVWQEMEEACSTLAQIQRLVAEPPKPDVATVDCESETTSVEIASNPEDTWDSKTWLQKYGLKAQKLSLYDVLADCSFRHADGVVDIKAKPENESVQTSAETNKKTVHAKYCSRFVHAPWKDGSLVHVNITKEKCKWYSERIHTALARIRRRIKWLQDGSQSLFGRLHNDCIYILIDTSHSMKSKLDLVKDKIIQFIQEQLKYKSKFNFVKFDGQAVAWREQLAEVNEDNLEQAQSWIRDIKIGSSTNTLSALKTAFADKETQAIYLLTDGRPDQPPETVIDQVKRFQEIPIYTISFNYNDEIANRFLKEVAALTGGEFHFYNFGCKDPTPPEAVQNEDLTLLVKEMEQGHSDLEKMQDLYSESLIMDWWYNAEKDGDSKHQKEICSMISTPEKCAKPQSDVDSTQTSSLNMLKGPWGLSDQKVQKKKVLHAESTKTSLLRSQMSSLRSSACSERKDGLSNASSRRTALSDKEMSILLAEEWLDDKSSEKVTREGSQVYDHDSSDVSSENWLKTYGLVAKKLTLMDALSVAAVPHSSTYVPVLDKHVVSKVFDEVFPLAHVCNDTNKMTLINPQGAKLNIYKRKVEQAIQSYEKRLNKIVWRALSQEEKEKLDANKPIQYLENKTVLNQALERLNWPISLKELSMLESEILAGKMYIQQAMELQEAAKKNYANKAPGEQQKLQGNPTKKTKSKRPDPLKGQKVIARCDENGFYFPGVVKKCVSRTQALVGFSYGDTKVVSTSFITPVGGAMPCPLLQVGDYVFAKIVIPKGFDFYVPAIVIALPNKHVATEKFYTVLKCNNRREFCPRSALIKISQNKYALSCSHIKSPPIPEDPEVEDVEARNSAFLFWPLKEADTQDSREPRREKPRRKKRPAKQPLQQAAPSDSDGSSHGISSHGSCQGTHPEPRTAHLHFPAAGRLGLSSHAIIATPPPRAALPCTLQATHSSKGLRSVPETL
Sequence of UniProt Q8NE00 (Q8NE00 whole entry, looked up): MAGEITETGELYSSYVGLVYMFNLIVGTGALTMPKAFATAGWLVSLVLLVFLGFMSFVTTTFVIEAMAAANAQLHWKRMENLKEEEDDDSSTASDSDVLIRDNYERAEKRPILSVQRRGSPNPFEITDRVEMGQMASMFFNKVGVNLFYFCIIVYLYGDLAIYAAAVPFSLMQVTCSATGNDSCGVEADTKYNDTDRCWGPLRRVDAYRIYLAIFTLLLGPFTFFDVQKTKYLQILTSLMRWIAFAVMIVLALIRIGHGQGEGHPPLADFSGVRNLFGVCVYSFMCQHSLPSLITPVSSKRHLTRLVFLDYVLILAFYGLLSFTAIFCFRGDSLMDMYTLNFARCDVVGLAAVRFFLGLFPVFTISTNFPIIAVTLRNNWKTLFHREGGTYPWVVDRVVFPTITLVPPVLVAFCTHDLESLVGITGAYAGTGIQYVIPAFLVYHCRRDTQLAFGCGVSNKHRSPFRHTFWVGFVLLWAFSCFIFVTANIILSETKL
Sequence of UniProt O75691 (O75691 whole entry, looked up): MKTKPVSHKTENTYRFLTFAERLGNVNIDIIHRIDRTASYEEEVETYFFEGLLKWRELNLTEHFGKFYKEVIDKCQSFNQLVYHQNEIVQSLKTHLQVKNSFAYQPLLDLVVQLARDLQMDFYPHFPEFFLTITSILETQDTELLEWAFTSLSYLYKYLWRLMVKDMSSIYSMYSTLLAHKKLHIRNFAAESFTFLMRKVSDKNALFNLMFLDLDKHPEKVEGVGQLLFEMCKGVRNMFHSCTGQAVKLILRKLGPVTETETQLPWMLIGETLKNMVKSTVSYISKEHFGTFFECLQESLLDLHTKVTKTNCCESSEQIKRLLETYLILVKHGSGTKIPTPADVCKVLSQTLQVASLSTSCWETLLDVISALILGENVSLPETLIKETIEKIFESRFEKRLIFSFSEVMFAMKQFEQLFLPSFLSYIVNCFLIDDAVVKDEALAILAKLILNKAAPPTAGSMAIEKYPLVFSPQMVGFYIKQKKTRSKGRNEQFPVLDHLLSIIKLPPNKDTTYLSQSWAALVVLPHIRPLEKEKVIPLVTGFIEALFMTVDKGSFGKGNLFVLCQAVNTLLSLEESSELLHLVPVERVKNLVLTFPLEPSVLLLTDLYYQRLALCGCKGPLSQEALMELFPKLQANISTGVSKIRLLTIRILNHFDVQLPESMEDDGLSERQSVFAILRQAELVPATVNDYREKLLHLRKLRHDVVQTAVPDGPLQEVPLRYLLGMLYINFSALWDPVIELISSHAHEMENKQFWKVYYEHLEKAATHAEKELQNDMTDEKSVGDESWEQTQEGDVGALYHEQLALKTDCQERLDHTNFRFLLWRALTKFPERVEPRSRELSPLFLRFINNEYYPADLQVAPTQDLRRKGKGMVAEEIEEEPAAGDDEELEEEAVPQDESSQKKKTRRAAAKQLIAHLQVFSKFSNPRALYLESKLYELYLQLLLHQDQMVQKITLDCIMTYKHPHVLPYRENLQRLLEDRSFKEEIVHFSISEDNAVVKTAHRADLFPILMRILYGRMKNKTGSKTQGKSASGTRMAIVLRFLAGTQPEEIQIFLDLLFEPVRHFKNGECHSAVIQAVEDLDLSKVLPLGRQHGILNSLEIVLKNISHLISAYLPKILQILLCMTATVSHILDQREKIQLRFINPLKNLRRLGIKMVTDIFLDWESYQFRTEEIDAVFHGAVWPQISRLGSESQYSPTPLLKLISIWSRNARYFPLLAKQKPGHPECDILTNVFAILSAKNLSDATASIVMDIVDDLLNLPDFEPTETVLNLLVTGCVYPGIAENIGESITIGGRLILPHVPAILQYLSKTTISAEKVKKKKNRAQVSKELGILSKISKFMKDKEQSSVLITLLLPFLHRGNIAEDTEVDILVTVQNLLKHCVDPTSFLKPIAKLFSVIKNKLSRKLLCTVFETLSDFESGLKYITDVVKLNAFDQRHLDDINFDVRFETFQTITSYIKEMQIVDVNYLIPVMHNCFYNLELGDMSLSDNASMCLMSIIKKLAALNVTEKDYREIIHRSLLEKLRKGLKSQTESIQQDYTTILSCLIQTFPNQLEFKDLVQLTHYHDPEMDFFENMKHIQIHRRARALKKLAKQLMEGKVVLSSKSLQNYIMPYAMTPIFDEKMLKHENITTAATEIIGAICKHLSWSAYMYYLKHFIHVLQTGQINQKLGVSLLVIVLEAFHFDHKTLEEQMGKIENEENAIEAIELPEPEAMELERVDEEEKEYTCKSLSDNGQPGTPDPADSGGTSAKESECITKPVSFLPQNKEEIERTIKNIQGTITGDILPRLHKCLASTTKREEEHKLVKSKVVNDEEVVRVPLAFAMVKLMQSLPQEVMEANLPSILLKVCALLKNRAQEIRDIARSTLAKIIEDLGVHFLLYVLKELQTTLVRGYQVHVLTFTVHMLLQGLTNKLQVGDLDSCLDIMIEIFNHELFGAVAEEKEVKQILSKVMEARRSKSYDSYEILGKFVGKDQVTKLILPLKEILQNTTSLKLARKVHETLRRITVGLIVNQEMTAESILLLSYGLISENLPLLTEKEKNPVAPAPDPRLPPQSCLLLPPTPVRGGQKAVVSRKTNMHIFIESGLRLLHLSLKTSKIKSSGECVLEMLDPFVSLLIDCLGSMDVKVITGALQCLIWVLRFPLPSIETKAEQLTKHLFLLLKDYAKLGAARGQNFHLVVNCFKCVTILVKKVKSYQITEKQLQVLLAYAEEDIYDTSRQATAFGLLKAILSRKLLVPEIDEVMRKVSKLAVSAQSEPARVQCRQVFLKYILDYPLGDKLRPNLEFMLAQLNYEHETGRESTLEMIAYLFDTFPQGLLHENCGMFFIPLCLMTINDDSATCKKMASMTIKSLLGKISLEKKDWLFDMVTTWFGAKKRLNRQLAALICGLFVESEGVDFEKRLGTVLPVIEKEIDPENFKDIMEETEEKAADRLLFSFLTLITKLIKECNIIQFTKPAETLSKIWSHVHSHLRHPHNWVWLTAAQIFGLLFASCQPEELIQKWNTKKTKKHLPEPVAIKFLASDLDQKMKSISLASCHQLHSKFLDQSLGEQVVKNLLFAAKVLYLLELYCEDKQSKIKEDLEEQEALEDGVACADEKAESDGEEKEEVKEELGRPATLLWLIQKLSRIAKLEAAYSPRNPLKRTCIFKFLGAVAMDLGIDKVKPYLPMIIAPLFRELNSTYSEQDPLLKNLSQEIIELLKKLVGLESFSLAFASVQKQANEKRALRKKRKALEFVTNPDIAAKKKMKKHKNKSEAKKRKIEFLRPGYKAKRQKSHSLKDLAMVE
Sequence of UniProt P51668 (P51668 whole entry, looked up): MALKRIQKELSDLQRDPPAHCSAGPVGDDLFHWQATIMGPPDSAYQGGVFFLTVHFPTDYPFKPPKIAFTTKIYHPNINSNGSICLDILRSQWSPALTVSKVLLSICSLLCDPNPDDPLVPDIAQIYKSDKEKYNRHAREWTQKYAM

Target | log2 fold change [1] | log2 fold change [2] | log2 fold change [3] | log2 fold change (vemurafenib) | log2 fold change [4] | log2 fold change (givinostat) | log2 fold change (barasertib) | log2 fold change (Nexturastat A) | log2 fold change [5] | log2 fold change [6]
TRIM23 (UniProt P36406) | -0.025 | -0.008 | 0.036 | -0.022 | 0.055 | 0.027 | 0.021 | – | – | –
WARS1 (UniProt G3V227) | – | – | – | -0.455 | – | – | 0.004 | 0.459 | – | –
TVP23C (UniProt Q96ET8) | – | – | – | -0.022 | -0.118 | 0.043 | – | – | 0.024 | -0.178
TXNRD1 isoform 7 (UniProt Q16881) | -0.567 | – | – | -0.123 | – | 0.403 | 0.041 | 0.221 | -0.037 | 0.049
TMEM219 (UniProt Q86XT9) | 0.021 | – | – | 0.172 | – | -0.029 | -0.187 | 0.311 | 0.02 | -0.107
USP48 (UniProt Q86UV5) | -0.096 | – | – | – | -0.232 | 0.237 | 0.252 | – | – | –
TMEM106B (UniProt Q9NUM4) | -0.029 | – | 0.019 | -0.163 | -0.023 | 0.052 | -0.039 | -0.11 | 0.161 | -0.081
TRIQK (UniProt Q629K1) | -0.022 | -0.007 | -0.173 | – | 0.014 | – | -0.041 | -0.028 | – | –
UTP20 (UniProt O75691) | – | – | – | – | – | 0.463 | – | 0.755 (active) | 0.037 | -0.086
U2AF1L5 (UniProt P0DN76) | – | – | -0.036 | 0.019 | 0.06 | 0.563 | -0.127 | – | – | –
TRIM5 (UniProt Q9C035) | -0.063 | -0.197 | – | -0.044 | – | 0.119 | – | 0.033 | – | –
TOM1L2 (UniProt Q6ZVM7) | -0.038 | – | -0.132 | -0.008 | – | 0.025 | – | -0.046 | – | –
TRPT1 isoform 4 (UniProt Q86TN4) | -1.08 (active) | 0.136 | -0.008 | – | 0.029 | 0.179 | – | – | – | –
TOM1 (UniProt O60784) | 0.058 | – | -0.022 | – | -0.015 | -0.09 | -0.039 | 0.504 (active) | – | –
WARS1 (UniProt G3V5U1) | -0.795 | – | -0.638 | – | -0.118 | – | -0.007 | 0.136 | – | –
TMEM164 (UniProt Q5U3C3) | 0.288 | – | -0.047 | -0.083 | -0.305 | -0.038 | -0.095 | -0.142 | 0.05 | 0.078
TMEM184C (UniProt Q9NVA4) | -0.07 | 0.028 | 0.028 | 0.024 | -0.028 | – | 0.055 | -0.02 | – | –
WDR46, A0A0G2JJL1 | -0.161 | – | -0.254 | -0.09 | 0.19 | 0.15 | -0.248 | 0.194 | -0.229 | 0.078
XIAP (UniProt P98170) | -0.047 | – | – | 0.035 | -0.049 | 0.019 | 0 | -0.045 | -0.045 | 0

Target | log2 fold change [1] | log2 fold change [2] | log2 fold change [3] | log2 fold change (vemurafenib) | log2 fold change [4] | log2 fold change (givinostat) | log2 fold change (barasertib) | log2 fold change (Nexturastat A) | log2 fold change [5] | log2 fold change [6]
TTC26 | – | 0.116 | – | -0.598 (active) | – | – | -0.139 | – | – | –
XAB2 (UniProt Q9HCS7) | – | -0.027 | -0.034 | – | 0.168 | – | – | 0.469 | – | –
WARS1 (UniProt G3V3P2) | -0.055 | – | – | – | – | – | -0.255 | – | – | –
TMEM104 (UniProt Q8NE00) | – | 0.058 | -0.039 | – | -0.126 | -0.012 | – | -0.046 | -0.015 | -0.173
VDAC1 (UniProt C9JI87) | -0.03 | -0.003 | – | – | -0.053 | -0.052 | 0.071 | -0.093 | -0.034 | -0.134
UBAP2L (UniProt F8W726) | – | – | – | – | 0.014 | -0.067 | -0.058 | – | -0.093 | 0.004
VWA3B isoform 6 (UniProt Q502W6) | – | 0.104 | 0 | -0.1 | -0.169 | 0.011 | 0.057 | -0.292 | 0.072 | 0.008
XRCC1 (UniProt P18887) | 0.049 | 0.063 | -0.222 | – | – | 0.01 | – | 0.429 | – | –
UFM1 isoform 2 (UniProt P61960) | 0.004 | – | – | -0.13 | 0.127 | -0.146 | 0.053 | -0.36 (active) | -0.01 | 0.001
TMEM8A (UniProt Q9HCN3) | 0.101 | 0.017 | – | -0.003 | -0.077 | 0.014 | -0.189 | – | -0.047 | -0.073
WARS1 (UniProt G3V339) | – | – | – | – | – | – | – | 0.188 | – | –
WARS1 (UniProt G3V277) | 0.02 | – | -0.043 | -0.587 (active) | -0.338 | 0.141 | 0.073 | – | – | –
TMEM268 isoform 3 (UniProt Q5VZI3) | 0.056 | 0.024 | – | – | 0.18 | 0.11 | -0.461 | 0.124 | -0.178 | 0.083
WDR4 isoform 3 (UniProt P57081) | -0.041 | – | – | – | – | – | 0.08 | -0.031 | – | –
UBE2J2 isoform 3 (UniProt Q8N2K1) | -0.085 | – | – | 0.214 | – | 0.009 | 0.006 | 0.028 | 0.024 | -0.027
TUBA4A (UniProt C9JJQ8) | -0.019 | – | 0.138 | 0.053 | – | – | 0.136 | – | 0.022 | -0.065
WDR75 (UniProt Q8IWA0) | – | 0.007 | -0.053 | -0.126 | 0.107 | – | 0.025 | 0.395 | 0.043 | -0.069
UBE2D1 (UniProt P51668) | -0.08 | 0.029 | – | 0.156 | -0.004 | -0.035 | 0.047 | – | 0.021 | 0.097
